Laboratory results published in PubChem BioAssay (NCI).
About 83,000 compounds went through this panel and 20% of them were active in at least one assay; those are over-represented in the sample as a whole.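 Note: values are percent growth. 100 is the growth of untreated cells, values between 100 and 0 indicate rising inhibition; between -100 and 0 indicates cell death.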 Unmarked numbers belong to inactive results. Activity calls are given as the source filed them.

system: BT-549 breast; test: NCI-60 one-dose screen, 48 h (100 = growth as untreated, 0 = no growth, -100 = all killed); conditions: 10 µM unless noted
Method: Growth inhibition of the BT-549 human tumor cell line is measured as a screen for anti-cancer activity. Cells are grown in 96 well plates and exposed to the test compound for 48 hours. Compounds are tested at a single concentration, which is 10^-5 M for most compounds. The reported endpoint is percent growth (GI% or GIPRCNT), where numbers from 0 - 100% represent growth inhibition, and numbers from -100% - 0 represent cell death. For example, a value of 40 represents 60% growth inhibition. A value of 0 means no net growth occurred over the course of the experiment. A value of -40 indicates 40% of cells at the beginning of the experiment died by the end of the experiment. A value of -100 means all cells are dead at the end of the experiment.
NCI-60 Human Tumor Cell Lines Screen was performed using the standard one-dose NCI protocol, which is described in more detail at https://dtp.cancer.gov/discovery_development/nci-60/default.htm.
Compounds with GIPRCNT values below 10 were considered active. Activity score was based on GIPRCNT using the following formula: […]
Score is 0 for GIPRCNT values of 100 or above, 50 for GIPRCNT values of 0, and 100 for GIPRCNT values of -100.

SMILES	growth
CCCCCCCCCC1=NC(C)(C)CN1C(C)(C)CO	105%
C#CC[C@@H]1C[C@]2(C)[C@H]3CC=C4[C@H]5[C@@H](C)[C@H](C)CC[C@]5(C(=O)NCCCN5CCN(CCCN)CC5)CC[C@@]4(C)[C@]3(C)CC[C@H]2C(C)(C)[C@H]1OC(C)=O	-3.81% (active)
N=c1n(Cc2ccccc2)c(N)cc(=O)n1Cc1ccccc1	3.02% (active)
O=C(NCC(c1ccsc1)N1CCCCCC1)c1ccc(C(F)(F)F)cc1 (stereo not given)	99.8%
COC(=O)/C=C/c1cc(OC(C)=O)c2c(c1)[C@@H](C(=O)OC)[C@H](c1ccc(OC(C)=O)c(OC(C)=O)c1)O2	13.5%
COc1ccc2[nH]c(C(=O)OCc3ccc4cccc(O)c4n3)cc2c1	-79.3% (active)
Fc1cnccc1-c1nc2ccc3[nH]ncc3c2c2c1CCCC2	16.1%
F	5.2% [6.87 mM] (active)
CCCCNCC(O)c1cc(-c2ccc(C(F)(F)F)cc2)nc(-c2ccc(C(F)(F)F)cc2)c1 (stereo not given)	-31.2% (active)
CCOC(=O)C(=CNc1ccccc1Cl)C(=O)OCC	106%
COc1ccc(C2C3CCc4ccccc4C3=NN2C(=O)c2cc(OC)c(OC)c(OC)c2)cc1O (stereo not given)	89%
CC[C@H](Nc1nc(N)nc(N)c1Cl)c1nc2cccc(NCc3ccc(C(=O)NO)cc3)c2c(=O)n1-c1ccccc1	37.4%
COc1ccc(/C=C2\Cc3c(Br)cccc3C2=O)c(OC)c1	69.6%
O=C(C=P(c1ccccc1)(c1ccccc1)c1ccccc1)CCl	-11.3% (active)
Nc1nc(N)c2c(n1)NC(c1sc(Cl)nc1Cl)CC(c1ccccc1)=N2 (stereo not given)	44.5%
CCCCCCCCCCCCCCCCOc1ccc(S(=O)(=O)N(C)C)cc1[N+](=O)[O-]	97.4%
O=C(CI)NCCNc1cccc2c(S(=O)(=O)O)cccc12	96.8%
COc1ccc(-c2cn(-c3cccc(C(=O)/C=C/c4ccc(O)c(OC)c4)c3)c(=O)[nH]2)cc1	4.04% (active)
O=C(/C=C/c1cc([N+](=O)[O-])ccc1Cl)c1ccccc1	86.3%
O=C(OCc1ccc2c(Br)cc(Br)c(O)c2n1)c1cc2ccccc2[nH]1	-84.3% (active)

SMILES	growth
CC[C@H](Nc1nc(C)nc(N)c1C#N)c1nc2cccc(NCc3ccc(C(=O)NO)cc3)c2c(=O)n1-c1ccccc1	36.6%
O=C(/C=C/c1cccc([N+](=O)[O-])c1)c1ccc(Nc2nc(N3CCCCC3)nc(N3CCCCC3)n2)cc1	91.8%
Cc1nc2c(-c3cnc(N)nc3)nc(N3CCOCC3)nc2n1C(C)C	-3.32% (active)
COc1ccc(CCN2COc3c([C@@H](C)CCC=C(C)C)ccc(C)c3C2)cc1OC	87.9%
Brc1cccc(-n2ncc3c(Nc4ccc(-c5nnc(-c6ccccc6)o5)cc4)ncnc32)c1	101%
Cc1cc(C)c2c(NC(=O)Nc3ccc(Cl)c(Cl)c3)n[nH]c2n1	104%
CCOC(=O)C1=C(C)NC(SCc2nnc(-c3ccc(Cl)cc3)o2)=NC1c1ccc(Cl)cc1 (stereo not given)	75.3%
O=C1/C(=C\c2cccn2Cc2ccc(F)cc2)c2ccccc2N1c1c(Cl)cccc1Cl	95.6%
Cc1ccc(NC(=O)c2[nH]c(SCCN(C)C)nc2-c2ccc(F)cc2)cc1Nc1ccc2ncn(C)c(=O)c2c1	85.2%
Cc1cccc(C(=O)O)n1	109%
CN1CCN(Cc2ccc(NC(=O)c3ccc(C#N)c(C#Cc4cnc(N)c5ncccc45)c3)cc2C(F)(F)F)CC1	103%
C[C@@H]1C[C@H](N)C[C@H](c2ccncc2NC(=O)c2ccc(F)c(-c3c(F)cccc3F)n2)C1	51.2%
CC(C)CC(NC(=O)C(CCCN=C(N)N)NC(=O)OCc1ccccc1)C(=O)NC(CNC(=O)/C=C/c1ccccc1)C(C)C (stereo not given)	107%
COc1cccc(NC(=O)[C@H](C(C)C)n2c(=O)[nH]c3ccccc3c2=O)c1	102%
COc1ccc(-c2nc3ccc(Cc4ccc5nc(-c6ccc(OC)cc6)[nH]c5c4)cc3[nH]2)cc1	84.5%
COc1cc2cc(C(=O)Nc3ccccc3)c(N)nc2cc1OC	69.9%
COc1cc(Cn2c(-c3ccccc3)cc3c2-c2oncc2CC3)cc(OC)c1OC	41.2%
COc1c(B(O)O)cccc1-c1nc2ccc3[nH]ncc3c2c2c1CCCC2	7.15% (active)
COc1ccc2cc(-c3nc(C)c(C(C)=O)c(-c4ccc(C)cc4)n3)ccc2c1	82.3%
Nc1nc2c(c3ncccc13)C(c1ccccc1)Cc1ncccc1-2 (stereo not given)	72.9%
